The values below come from ChEMBL document CHEMBL4513216, “Probing the Open Global Health Chemical Diversity Library for Multistage-Active Starting Points for Next-Generation Antimalarials” (ACS Infect Dis, 2020).

Structures are written as SMILES. The whole screen tested about 65,000 compounds, of which about 2,100 (3.2%) showed an effect of 50% or more. The median lay at about -52%. This excerpt belongs to a sample that is enriched for strong results.

The assay relates to Plasmodium falciparum. Kind of assay: Screen against P. falciparum Asexual Blood Stage (ABS), at 5uM. To be noted: tested at 5 uM. It is filed as functional, Dd2.
In the case of `Cc1cccc(C)c1Nc1noc2c1CN(C(=O)c1ccn(C)n1)CC2`, the INHIBITION was 86.6%.

`c1ccc(COC[C@H]2CC[C@H]3[C@H](CCN3Cc3cccs3)O2)nc1`: the INHIBITION is listed as -43.6%.

As to `CN(Cc1cc(C2CC2)on1)C(=O)CN1CC(c2ccccc2)CC1=O` (centres undefined), the INHIBITION is on record as -67.9%.

`CN1CCCN(C(=O)c2ccnn2-c2ccc3ccccn23)CC1`: the INHIBITION is recorded as 70.8%.

In the case of `Cc1csc(CN2CC[C@H]3C[C@H](C)O[C@@H]3C2)n1`, the INHIBITION is -59.9%.

`CC(=O)N1C[C@H]2CCCC(N3CCN(c4ncccn4)CC3)[C@H]2C1` (some centres undefined): the INHIBITION was -104%.

`Cc1cc(C)nc(N2CCCC2c2cccnc2)n1` (centres undefined): the INHIBITION was found to be 0.584%.

As to `c1ccc(N2CCCC3(CCN(Cc4ccsc4)C3)C2)nc1` (centres undefined), the INHIBITION was 82.6%.

As for `c1ccc(CO[C@@H]2C[C@H]3CN(c4ncccn4)CCN3C2)cc1`, the INHIBITION is -95.6%.

For the molecule `Cc1ccc2nc(CN(C)Cc3n[nH]c4c3CCCCC4)[nH]c2c1C`, the INHIBITION was determined as 85.8%.

In the case of `COc1cccc(CC(C)NC(=O)NCCNC(C)=O)c1` (centres undefined), the INHIBITION is given as -47.5%.

In the case of `N#CC1(c2ccccc2)CCN(C(=O)C2CCCN(C(N)=O)C2)CC1` (centres undefined), the INHIBITION is given as -142%.

For `O[C@@H]1CCN(CC2CC2)[C@H]1Cc1ccccc1`, the INHIBITION was determined as 63.2%.

As for `Nc1cc(-c2cccc3c2CCNC3)ncn1`, the INHIBITION is reported as -47.8%.

Take `Cc1ccc(C2(CN3CCN(Cc4cnc(C)n4C)CC3)CC2)cc1`: the INHIBITION was 95.4%.

Turning to `Cc1csc([C@H]2C[C@H]3CN(Cc4cc(C)on4)CC[C@@H]3O2)n1`, the INHIBITION is -109%.

As for `CC[C@H]1CN2CC[C@H]1C[C@@H]2CNCc1ccc2c(c1)OCO2`, the INHIBITION was determined as 60.9%.

Regarding `CC(NCCN1CCC(N(C)C)CC1)c1ccc(Cl)s1` (centres undefined), the INHIBITION is on record as 75.4%.

Turning to `C1CCC(c2nc3c(c(N4CCN5CCCC5C4)n2)CCNCC3)C1` (centres undefined), the INHIBITION is 77.4%.

In the case of `O=C(N[C@@H]1CN[C@H]2CCCO[C@H]21)c1cnccn1`, the INHIBITION is -120%.

Take `Cn1cc(N2CC[C@@H]3CN(Cc4ccncc4)C[C@H]3C2=O)cn1`: the INHIBITION is reported as -102%.

Turning to `CC(=O)N1CCC2(CN(CC3CCCC3)C2)C1`, the INHIBITION is -99.3%.

As for `Fc1cnc(N2CCCC3(CCN(Cc4ccsc4)C3)C2)nc1` (centres undefined), the INHIBITION was found to be 87.6%.

As for `O=C(CCc1ccsc1)N1CCC(C(=O)O)(c2ccccc2)CC1`, the INHIBITION is listed as -103%.

Consider `O=C(Cc1c[nH]c2ccccc12)N1CCC(Nc2ccccc2)CC1`, for which the INHIBITION came out at -7.04%.

As for `CCOc1cccc(C(C)NCc2ccc(OC)c(OC)c2OC)c1` (centres undefined), the INHIBITION was 77.6%.

For the molecule `COCCN1CCO[C@H]2CCN(C(=O)c3ccnnc3)CC[C@@H]21`, the INHIBITION is given as -39.1%.

In the case of `COc1cccc(CNCc2ccccc2Cl)c1O`, the INHIBITION was 77%.

For `O=C1C[C@H]2[C@@H](CCN2Cc2ccccn2)N1Cc1cccnc1`, the INHIBITION is on record as -99.2%.

For `FC(F)(F)c1ccccc1CCC1CCCN(Cc2cscn2)C1` (centres undefined), the INHIBITION was 79.6%.

Take `Cc1ccc(CC(=O)N2CCN(CC(O)c3ccccc3)CC2)cn1` (centres undefined): the INHIBITION was -130%.

For the molecule `CNC(=O)c1ccc2c(c1)C1(CCN(CC3CC3)CC1)C(=O)N2`, the INHIBITION is -44.8%.

For `CC(C)c1cc(C(=O)N2CCCC3(CCNC3)C2)no1` (centres undefined), the INHIBITION was -75.8%.

Turning to `CN(Cc1ccco1)[C@@H]1CN(Cc2ccsc2)C[C@@H]2CCCO[C@@H]21`, the INHIBITION was 76%.

Consider `c1ccc(-c2ncc(CN3CCC4(CCNCC4)C3)cn2)cc1`, for which the INHIBITION is given as 10.6%.

For the molecule `O=C1[C@H]2CN(C3CCOCC3)C[C@H]2CN1Cc1cccnc1`, the INHIBITION is -28.2%.

On to `O=C1N(Cc2ccccn2)C[C@H]2CN(C3CCOCC3)CCN12`, for which the INHIBITION is -92.3%.

Consider `Cc1cc(CN2C[C@@H]3COC[C@@H](C(=O)N4CCCCO4)[C@@H]3C2)no1`, for which the INHIBITION is recorded as -31.1%.

In the case of `Cc1nn(C)c2nc(N3CCCCC3c3cccnc3)sc12` (centres undefined), the INHIBITION was -114%.

Regarding `COC(=O)NCCC(=O)NC(C)Cc1cccc(Br)c1` (centres undefined), the INHIBITION is -15.7%.

Take `CN1CCN(C(=O)c2cn(Cc3ccccc3)c3ncccc23)CC1`: the INHIBITION is given as -70.4%.

Consider `COc1ccc(CCN)cc1-c1ccc(C(N)=O)cc1`, for which the INHIBITION came to 10.7%.

`Cc1cccc(CN2CCC3(CCN(c4cccnc4)C3=O)C2)n1` (centres undefined): the INHIBITION is -18.3%.

Take `c1cc(CN2CCSC3(CCCCC3)C2)no1`: the INHIBITION is given as -170%.

In the case of `COc1cccc(CNCc2cccnc2-n2cccn2)c1OC`, the INHIBITION is 70.1%.

In the case of `CC(C)N1CCC2(CC1)CC(NCc1ccccn1)c1ccccc1O2` (centres undefined), the INHIBITION is recorded as 70.7%.

Turning to `CCn1cc(CN2CCCC(COc3ccc(F)cc3)C2)cn1` (centres undefined), the INHIBITION is recorded as 75.5%.

As to `Cc1nc(CN2CCO[C@@H]3CC(COc4ccccn4)C[C@H]32)cs1` (some centres undefined), the INHIBITION was -52.4%.

In the case of `CN(CCc1ccccc1)Cc1c(C2CC2)[nH]c2ncccc12`, the INHIBITION was -22.1%.

Consider `COCCn1ccnc1CN(Cc1ccccn1)Cc1sccc1C`, for which the INHIBITION was 92.9%.

With `NCC1Cc2cc(-c3nccc(N4CCC(O)CC4)n3)cc(Cl)c2O1` (centres undefined), the INHIBITION is given as 80.6%.

As for `CN(C)[C@@H]1CCN(C(=O)Cc2ccc(F)cc2)[C@H]1Cc1cnn(C)c1`, the INHIBITION was found to be -2.98%.

Consider `COc1ccc(-c2c(C)nn3c(=N)c(C#N)n[nH]c23)cc1OC`, for which the INHIBITION worked out at 87.8%.

Take `CN1CCCCC1c1cncc(Cl)n1` (centres undefined): the INHIBITION is -143%.

In the case of `c1ccc(CNc2ncc(CN3CC[C@@H]4CC[C@H](C3)N4)cn2)cc1`, the INHIBITION was -65%.

With `CC(C)=CCN1C(=O)[C@@H]2CC[C@H]1CN(Cc1cccnc1N)C2`, the INHIBITION was -11.1%.

Take `CCCN1CCN(C(=O)c2cncnc2C)[C@H]2CS(=O)(=O)C[C@H]21`: the INHIBITION is -87.7%.

On to `NC1CCc2nc(-c3cccnc3)nc(Nc3ccc(F)cc3)c2C1` (centres undefined), for which the INHIBITION is reported as 87.1%.

Regarding `CCC(O)Cn1cc(C2=CCN(Cc3ccc(OC)cc3)CC2)cn1` (centres undefined), the INHIBITION worked out at 68.7%.

On to `Cc1nocc1C(=O)N1CCOC2(COCCN(CC3CC3)C2)C1` (centres undefined), for which the INHIBITION is reported as -103%.

Consider `CC1CCN(CC(=O)N(Cc2ccccc2)Cc2nccs2)C1=O` (centres undefined), for which the INHIBITION is given as -96.3%.

On to `Cn1ncc2c(NC3CN4CCC3CC4)nc(-c3ccncc3)nc21` (centres undefined), for which the INHIBITION is reported as 0.572%.

Turning to `CCCN(C)CC1CCN(c2ccc(Br)c(C)n2)C1` (centres undefined), the INHIBITION is reported as 73.7%.

In the case of `O=C(c1ccco1)N1CCO[C@@H]2CNCC[C@@H]2C1`, the INHIBITION is recorded as -138%.

For the molecule `O=C(N[C@@H]1CN[C@H]2CCCO[C@H]21)c1cccnc1`, the INHIBITION was -128%.

For the molecule `Fc1ccccc1-c1cc(N2[C@@H]3CC[C@H]2CNC3)n2nccc2n1`, the INHIBITION is given as -59%.

For `CC(=O)N1CCOCC2(CN(Cc3ccccn3)CCO2)C1` (centres undefined), the INHIBITION is -107%.

With `Cc1cccc(CN2C[C@@H]3COC[C@]3(COc3cccnc3)C2)n1`, the INHIBITION was -77.5%.

Take `CC(C)[C@@H]1CN(C(=O)C2(c3ccccc3)CCN(C)CC2)C[C@H]1C(=O)O`: the INHIBITION is listed as -65.7%.
